# In the library only some 3.7% were active in any assay of this set; here they are far more common.
# TIM10 inh: growth inhibitors of TIM10 yeast strain; S. cerevisiae TIM10 strain growth, BacTiter-Glo luminescence, 24 h; inhibition, % at 10 µM; 330,000 compounds, 1.4% hits; AID 463195;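 active = inhibition of 40% or more at the single tested concentration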;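 also: wild-type TIM10 isogenic control strain grown at permissive 25 °C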
# PfHsp90 yeast 2: inhibits growth of yeast expressing Plasmodium falciparum Hsp90; S. cerevisiae expressing PfHsp90, BacTiter-Glo ATP, 48 h; yeast lacking PDR1 and PDR3 efflux regulators; inhibition, % at 9.4 µM; AID 504621; 310,000 compounds, 0.32% hits;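 active = every replicate shows inhibition above about 80%, whatever the replicate mean, limit read from the data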;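 also: 0% = DMSO neutral controls and 100% = 20 µM radicicol positive controls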
# NALP3 yeast inh: inhibitors of NALP3 inflammasome in yeast; Yeast reconstituted NLRP3/ASC/caspase-1, beta-gal luminescence, 24 h; inhibition, % at 10 µM; 330,000 compounds, 0.39% hits;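 active = inhibition of 50% or more; inactive = inhibition below 50%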;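 also: plate controls were induced DMSO wells for no effect and uninduced yeast grown without galactose for full effect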
# tim23-1 inh: tim23-1 yeast growth inhibition | S. cerevisiae tim23-1 growth, BacTiter-Glo luminescence, 24 h | inhibition, % at 20 µM | 330,000 compounds, 1.3% hits | AID 463212;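 active = growth inhibition of the mutant yeast at or above 50%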;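 also: temperature-sensitive mutant grown at 25 °C; plate controls were DMSO-treated mutant yeast for no effect and medium wells lacking yeast for full effect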
# tim10-1 inh: inhibits growth of tim10-1 mutant yeast; 330,000 compounds, 2.2% hits; inhibition, % at 20 µM; S. cerevisiae tim10-1 ts strain growth, BacTiter-Glo, 24 h;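 active = inhibition of at least 40%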;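 also: mutant grown at 25 °C; 0% = DMSO wells with yeast and 100% = wells holding no yeast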
# tim10-1 confirm: confirmation of tim10-1 mutant yeast growth inhibitors; shares compounds with tim10-1 inh; S. cerevisiae tim10-1 ts strain growth, BacTiter-Glo, 24 h; inhibition, % at 20 µM; 7,400 compounds, 56% hits; AID 463213;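 active = inhibition of yeast growth at or above a set limit in either of two repeat tests at 20 µM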;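 also: tim10-1 mutant grown at permissive 25 °C to find synthetic lethal compounds; 0% = DMSO yeast wells and 100% = medium wells without yeast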
# Active calls of the source: *; x = not tested or not shown.
SMILES,TIM10 inh,PfHsp90 yeast 2,NALP3 yeast inh,tim23-1 inh,tim10-1 inh,tim10-1 confirm
Cc1nc(Cl)sc1C(=O)Nc1cccc(Cl)c1,4,9,33,43,5,x
CN1CC[C@]2(CCN3CCc4c(oc5ccccc45)[C@@H]3C2)N(C)C1=O,1,24,21,11,12,x
COc1ccc2c(C)cc(SCC(=O)NCCN3C(=O)CSC3=O)nc2c1,20,5,3,27,16,x
C/C(=N\OC(=O)NC(C)C)c1sc(-c2ccccc2)nc1C,20,-5,37,29,31,x
O=C(CSc1nc2c(c(=O)n1-c1ccccc1)SCC2)NCC1CCCO1 (stereo not given),-26,-1,4,14,-3,x
COc1ccc(/C=C(\NC(=O)c2ccccc2)C(=O)N/N=C/c2sccc2C)cc1,19,-1,13,-1,51*,2
CCN(C[C@H]1N[C@@](Cc2ccccc2)(C(=O)OC)[C@H]2C(=O)N(Cc3ccccc3)C(=O)[C@@H]12)C(=O)Nc1ccc(Cl)cc1,13,9,30,23,18,x
O=C(N/N=C/c1ccncc1)NC12CC3CC(CC(C3)C1)C2,25,-13,14,46,33,x
c1ccc(-c2ccccc2-c2nc(-c3cccnc3)no2)cc1,1,-5,11,-3,45*,13
CN(C)C(=O)CSc1n[nH]c(=O)n1CCc1ccccc1,6,20,19,2,-23,x
O=C(Cc1ccc(Cl)cc1)c1c[nH]c(C(=O)NCCCN2CCOCC2)c1,-15,15,4,-16,-8,x
O=C(Nc1ccc(F)cc1)c1cc(S(=O)(=O)N2CCCCC2)ccc1F,8,-6,-4,17,42*,9
CCCCNC(=O)NS(=O)(=O)c1ccc(C(=O)OC)o1,-1,-6,8,3,-15,x
Cc1ccccc1N=Nc1c(C)[nH]n(C(N)=S)c1=O,31,18,19,31,41*,26
Cc1cccc(Nc2c([N+](=O)[O-])c(=O)oc3ccccc23)c1,11,1,19,4,-3,x
CC(Oc1ccccc1)C(=O)N=C1SC2CS(=O)(=O)CC2N1c1ccc(F)cc1 (stereo not given),3,-2,-2,10,2,x
CCCSc1nc2c(cnn2-c2ccc(C)cc2)c(=O)[nH]1,-13,-6,16,9,14,x
COc1ccc(-c2cc3nc(-c4ccccc4)cc(N4CCC(O)CC4)n3n2)cc1,33,31,24,49,40*,24
CCOC(=O)c1sc(-c2ccc(Br)cc2)cc1N,38,-4,-63,30,67*,58*
Cc1[nH]n(-c2ccccc2)c(=O)c1C(c1cccc([N+](=O)[O-])c1O)c1c(C)[nH]n(-c2ccccc2)c1=O,7,4,17,33,42*,23
N#CCc1ccc(Oc2ncc(C(F)(F)F)cc2Cl)cc1,31,-13,-9,39,48*,28
COc1cc(/C=C2/CCCC(C(=O)C(F)(F)F)=C2O)ccc1O,18,-27,6,13,29,x
CN1/C(=C\C(=O)COC(=O)CN2C(=O)C3CC=CCC3C2=O)C(C)(C)c2ccccc21 (stereo not given),12,-93,8,21,42*,22
Cc1cccn2cc(CSc3nnc(Nc4ccc(C(C)C)cc4)s3)nc12,17,2,16,16,45*,28
CC1CCCC(C)N1C(=O)COC(=O)c1ccc(Br)o1 (stereo not given),14,0,15,20,10,x
SMILES,TIM10 inh,PfHsp90 yeast 2,NALP3 yeast inh,tim23-1 inh,tim10-1 inh,tim10-1 confirm
Cc1ccc(OCC(=O)O/N=C(\N)Cc2cccs2)cc1C,23,-28,38,38,44*,29
COCCN(C(=O)Cn1c(C(F)(F)F)nc2ccccc21)c1c(N)n(Cc2ccccc2)c(=O)[nH]c1=O,3,-1,1,16,11,x
CSc1nc(N)nc(-c2cccs2)c1C#N,13,-28,-11,49,48*,36*
Cn1nc(-c2ccc(Cl)cc2)c2cc(C(=O)NCCN3CCOCC3)sc21,27,-14,6,42,46*,27
O=C(c1ccc(-c2cccc(Cl)c2Cl)o1)N1CCOCC1,22,-8,-16,39,44*,42*
COC(=O)/C(=C/c1cccnc1)NC(=O)c1ccccc1,7,-36,14,1,-7,x
COc1cc(Cl)c(C)cc1NC(=O)CSc1ccc(NC(C)=O)cc1,9,2,19,29,42*,29
CC(=O)Nc1sc2c(c1C#N)CCCC2,-5,x,-12,9,15,x
CCc1ccc(CNC(=O)c2cc3c(C)nc4ccccc4c3o2)cc1,-4,4,18,43,43*,17
Cc1ccc(S(=O)(=O)N(C)C)cc1NC(=O)CSc1nncs1,1,x,14,-4,-14,x
COc1cccc(-c2nn(C)c3sc(C(=O)NCc4ccc(C)cc4)cc23)c1,21,-35,15,7,17,x
Cc1ccc(N2C(=O)C3C4C=CC(CNC(=S)Nc5cccc(Cl)c5)(O4)C3C2=O)cc1 (stereo not given),36,105*,14,30,44*,50*
O=C(c1ccc(Cn2cc(Br)cn2)cc1)N1CCN(c2ccccc2)CC1,32,x,33,44,52*,44*
O=C(NC(=S)Nc1ccccc1N1CCN(C(=O)c2ccccc2)CC1)c1ccccc1F,25,-68,8,33,29,x
CN(C1CCCCC1)S(=O)(=O)c1ccc(NC(=O)c2ccc(Br)o2)cc1,30,3,20,43,52*,42*
O=C(O)CC/C(=N\Nc1ccc(Cl)cc1)c1cccs1,10,19,-6,36,41*,14
c1ccc(CSc2nc3ncncc3[nH]2)cc1,3,-2,6,17,6,x
COc1ccc(/C=C2\SC(N3CCCCC3)=NC2=O)cc1OC,28,6,25,19,19,x
CCc1ccc(NC(=S)N(Cc2ccccc2)Cc2ccccn2)cc1,34,x,0,36,48*,35*
Cc1ccc(SCC(=O)NNC(=O)c2ccccc2)c(C)c1,10,-4,6,10,-18,x
Cc1cc2nc(-c3ccc[nH]c3=O)[nH]c2cc1C,35,71,2,48,47*,35*
CCCCCCC(=O)OCC(=O)c1ccc2c(c1)NC(=O)CO2,3,-8,-1,30,40*,28
CN(C(=S)Oc1ccc(C(=O)Nc2ccccc2)cc1)c1ccccc1,39,-5,-6,38,51*,30
C[C@@H](C(=O)NC1CCCCC1)N1C(=O)N2CCc3c([nH]c4ccccc34)[C@@]2(C)C1=O,13,-20,20,19,12,x

# From PubChem BioAssay
